Several values for one entry are separate records, joined by “and”; a condition that tells them apart may be missing. Equal entries are not always repeated.

Experimental findings from ChEMBL document CHEMBL1961873, “Compounds: GSK PKIS; Assays: Nanosyn kinase panel” (2012) are described below.

The target of assay [1] is Leukocyte tyrosine kinase receptor (Homo sapiens) (UniProt P29376). As to conditions: at 1 µM.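 Also: each value is the mean inhibition of LTK.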
Assay [2] deals with Tyrosine-protein kinase Lyn (Homo sapiens) (UniProt P07948). As to conditions: at 0.1 µM.
Assay [3] has the same target. As to conditions: at 1 µM.
For assay [4] the target is unchanged. Conditions: at 0.1 µM. This is another data set of the same source.
Assay [5] shares this target. Conditions: at 1 µM. This is another data set of the same source.
Assay [6] concerns the target T1, Tyrosine-protein kinase Mer (Homo sapiens) (UniProt Q12866).
T1 sequence (whole entry): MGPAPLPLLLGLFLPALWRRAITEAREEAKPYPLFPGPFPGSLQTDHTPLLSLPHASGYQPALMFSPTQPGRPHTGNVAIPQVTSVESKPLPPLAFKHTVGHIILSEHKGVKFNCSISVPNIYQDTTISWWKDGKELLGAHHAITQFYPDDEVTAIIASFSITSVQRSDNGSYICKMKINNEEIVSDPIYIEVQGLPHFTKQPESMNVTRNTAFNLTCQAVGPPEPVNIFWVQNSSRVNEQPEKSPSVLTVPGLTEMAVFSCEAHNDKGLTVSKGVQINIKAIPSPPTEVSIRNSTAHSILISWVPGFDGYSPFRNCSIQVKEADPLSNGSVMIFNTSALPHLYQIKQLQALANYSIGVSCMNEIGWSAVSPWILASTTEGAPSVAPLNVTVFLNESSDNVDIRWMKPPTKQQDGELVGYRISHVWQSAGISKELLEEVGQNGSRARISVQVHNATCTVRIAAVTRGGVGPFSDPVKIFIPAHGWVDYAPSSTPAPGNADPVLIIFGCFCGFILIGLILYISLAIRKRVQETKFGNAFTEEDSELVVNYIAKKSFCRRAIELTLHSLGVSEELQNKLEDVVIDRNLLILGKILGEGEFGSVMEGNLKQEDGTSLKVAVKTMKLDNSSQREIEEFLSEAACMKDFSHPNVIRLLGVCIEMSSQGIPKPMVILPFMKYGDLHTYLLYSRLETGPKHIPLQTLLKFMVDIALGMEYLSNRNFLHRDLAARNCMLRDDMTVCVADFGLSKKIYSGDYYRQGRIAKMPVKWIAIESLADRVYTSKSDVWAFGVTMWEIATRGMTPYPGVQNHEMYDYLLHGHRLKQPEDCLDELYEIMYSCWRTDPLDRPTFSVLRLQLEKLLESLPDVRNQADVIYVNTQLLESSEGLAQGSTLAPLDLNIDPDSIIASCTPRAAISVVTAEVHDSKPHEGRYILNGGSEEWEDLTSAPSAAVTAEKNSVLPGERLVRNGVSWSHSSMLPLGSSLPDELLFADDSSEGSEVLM
As to conditions: at 0.1 µM.

In assay [7] the target is T1, Tyrosine-protein kinase Mer (Homo sapiens). Conditions: at 1 µM.
Assay [8] concerns the target Hepatocyte growth factor receptor (Homo sapiens) (UniProt P08581). As to conditions: at 0.1 µM.
Assay [9] has the same target. As to conditions: at 1 µM.
Assay [10] addresses T2, Muscle, skeletal receptor tyrosine-protein kinase (Homo sapiens) (UniProt O15146).
T2 sequence (whole entry): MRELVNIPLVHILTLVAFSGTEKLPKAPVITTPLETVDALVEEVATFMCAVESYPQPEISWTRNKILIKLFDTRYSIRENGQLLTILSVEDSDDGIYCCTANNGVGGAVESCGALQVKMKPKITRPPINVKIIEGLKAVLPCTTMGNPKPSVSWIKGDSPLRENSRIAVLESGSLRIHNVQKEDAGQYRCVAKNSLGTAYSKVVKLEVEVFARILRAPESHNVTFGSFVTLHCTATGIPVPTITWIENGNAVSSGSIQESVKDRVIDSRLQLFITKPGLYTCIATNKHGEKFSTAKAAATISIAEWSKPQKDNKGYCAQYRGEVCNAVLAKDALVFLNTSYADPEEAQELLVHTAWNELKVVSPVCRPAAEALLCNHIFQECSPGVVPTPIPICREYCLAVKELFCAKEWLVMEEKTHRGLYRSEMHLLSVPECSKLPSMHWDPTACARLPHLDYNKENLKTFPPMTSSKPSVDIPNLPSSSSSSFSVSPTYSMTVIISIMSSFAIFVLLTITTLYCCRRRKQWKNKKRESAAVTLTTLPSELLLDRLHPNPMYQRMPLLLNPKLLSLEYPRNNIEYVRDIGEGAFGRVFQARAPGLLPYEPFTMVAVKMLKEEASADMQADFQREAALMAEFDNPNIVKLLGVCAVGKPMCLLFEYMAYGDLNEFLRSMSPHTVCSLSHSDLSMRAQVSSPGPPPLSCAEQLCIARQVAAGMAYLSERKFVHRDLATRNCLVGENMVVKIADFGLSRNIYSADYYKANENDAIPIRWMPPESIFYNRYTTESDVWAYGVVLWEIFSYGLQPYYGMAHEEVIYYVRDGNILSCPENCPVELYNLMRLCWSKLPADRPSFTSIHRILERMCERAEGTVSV
Conditions: at 0.1 µM.

Chain of Leukocyte tyrosine kinase receptor (Homo sapiens) (P29376 whole entry): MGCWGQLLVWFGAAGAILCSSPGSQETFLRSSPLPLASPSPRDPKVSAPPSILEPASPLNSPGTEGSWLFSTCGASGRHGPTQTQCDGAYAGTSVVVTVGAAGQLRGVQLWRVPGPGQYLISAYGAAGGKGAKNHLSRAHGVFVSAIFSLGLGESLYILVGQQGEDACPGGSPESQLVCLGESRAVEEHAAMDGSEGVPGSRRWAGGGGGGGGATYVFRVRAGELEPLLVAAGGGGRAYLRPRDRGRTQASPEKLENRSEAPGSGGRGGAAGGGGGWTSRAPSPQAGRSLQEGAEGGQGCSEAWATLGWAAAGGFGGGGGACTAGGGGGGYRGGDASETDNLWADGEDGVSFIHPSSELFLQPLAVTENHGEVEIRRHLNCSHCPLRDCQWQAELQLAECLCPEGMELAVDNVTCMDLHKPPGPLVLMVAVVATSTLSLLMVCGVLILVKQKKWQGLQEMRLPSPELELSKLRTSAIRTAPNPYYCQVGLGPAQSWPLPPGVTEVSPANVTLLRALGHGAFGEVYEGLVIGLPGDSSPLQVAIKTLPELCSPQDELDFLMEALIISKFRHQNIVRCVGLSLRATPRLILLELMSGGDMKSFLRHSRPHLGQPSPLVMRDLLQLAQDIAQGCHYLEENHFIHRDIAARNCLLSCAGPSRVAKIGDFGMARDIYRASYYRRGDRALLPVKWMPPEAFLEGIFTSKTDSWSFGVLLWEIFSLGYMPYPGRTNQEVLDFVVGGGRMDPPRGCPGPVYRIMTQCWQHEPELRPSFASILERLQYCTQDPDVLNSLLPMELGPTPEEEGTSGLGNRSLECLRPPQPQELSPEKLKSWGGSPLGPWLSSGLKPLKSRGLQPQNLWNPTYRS
Chain of Tyrosine-protein kinase Lyn (Homo sapiens) (P07948 2-512 limits assumed): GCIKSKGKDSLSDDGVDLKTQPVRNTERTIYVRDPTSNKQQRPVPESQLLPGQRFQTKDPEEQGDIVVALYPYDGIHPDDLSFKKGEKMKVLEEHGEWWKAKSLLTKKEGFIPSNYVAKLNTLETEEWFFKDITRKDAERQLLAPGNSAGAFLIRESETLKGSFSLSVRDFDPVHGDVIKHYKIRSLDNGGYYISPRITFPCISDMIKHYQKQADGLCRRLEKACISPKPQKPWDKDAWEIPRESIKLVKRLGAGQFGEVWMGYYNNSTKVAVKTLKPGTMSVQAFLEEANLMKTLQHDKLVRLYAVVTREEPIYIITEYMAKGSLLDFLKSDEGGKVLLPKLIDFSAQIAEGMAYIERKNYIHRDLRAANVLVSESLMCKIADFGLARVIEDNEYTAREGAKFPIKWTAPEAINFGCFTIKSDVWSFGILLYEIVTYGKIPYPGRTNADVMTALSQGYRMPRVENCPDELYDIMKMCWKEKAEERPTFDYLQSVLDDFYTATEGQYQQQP
Chain of Hepatocyte growth factor receptor (Homo sapiens) (P08581 whole entry): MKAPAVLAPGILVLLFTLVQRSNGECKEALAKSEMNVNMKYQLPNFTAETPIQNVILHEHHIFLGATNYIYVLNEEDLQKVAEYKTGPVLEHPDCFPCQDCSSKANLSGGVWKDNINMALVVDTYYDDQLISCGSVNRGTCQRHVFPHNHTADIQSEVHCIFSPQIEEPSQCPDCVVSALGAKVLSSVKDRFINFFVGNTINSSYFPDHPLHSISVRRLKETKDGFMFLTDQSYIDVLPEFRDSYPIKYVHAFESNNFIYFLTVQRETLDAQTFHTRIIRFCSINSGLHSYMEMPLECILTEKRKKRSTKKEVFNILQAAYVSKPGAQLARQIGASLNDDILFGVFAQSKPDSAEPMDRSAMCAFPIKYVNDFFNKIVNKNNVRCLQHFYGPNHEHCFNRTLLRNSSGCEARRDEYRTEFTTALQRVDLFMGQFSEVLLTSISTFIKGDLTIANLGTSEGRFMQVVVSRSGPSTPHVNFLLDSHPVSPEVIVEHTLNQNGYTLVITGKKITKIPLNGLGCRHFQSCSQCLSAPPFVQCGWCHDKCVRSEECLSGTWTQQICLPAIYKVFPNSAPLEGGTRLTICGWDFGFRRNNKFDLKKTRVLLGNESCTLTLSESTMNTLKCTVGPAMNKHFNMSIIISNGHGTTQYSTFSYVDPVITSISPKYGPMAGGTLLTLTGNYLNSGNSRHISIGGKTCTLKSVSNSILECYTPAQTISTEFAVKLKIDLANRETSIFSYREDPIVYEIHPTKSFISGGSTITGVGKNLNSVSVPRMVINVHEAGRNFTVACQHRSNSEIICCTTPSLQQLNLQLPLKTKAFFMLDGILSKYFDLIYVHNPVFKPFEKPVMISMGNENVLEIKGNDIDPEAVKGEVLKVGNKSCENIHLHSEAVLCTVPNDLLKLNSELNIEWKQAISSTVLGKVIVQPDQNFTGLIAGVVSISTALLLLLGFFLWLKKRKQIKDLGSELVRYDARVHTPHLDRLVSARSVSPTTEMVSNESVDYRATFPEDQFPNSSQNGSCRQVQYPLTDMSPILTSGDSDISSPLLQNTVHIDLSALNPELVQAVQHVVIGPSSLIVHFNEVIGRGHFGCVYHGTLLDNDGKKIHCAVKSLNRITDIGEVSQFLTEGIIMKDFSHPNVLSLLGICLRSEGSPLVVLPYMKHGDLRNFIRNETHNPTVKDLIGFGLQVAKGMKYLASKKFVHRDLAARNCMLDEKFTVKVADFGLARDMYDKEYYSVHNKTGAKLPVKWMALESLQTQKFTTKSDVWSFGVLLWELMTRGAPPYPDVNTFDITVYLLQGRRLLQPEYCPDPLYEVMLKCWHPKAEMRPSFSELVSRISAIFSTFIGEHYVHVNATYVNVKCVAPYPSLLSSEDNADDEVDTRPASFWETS

The inhibition is the change of the read-out against control, counted positive when it falls. As to `CS(=O)(=O)Nc1ccc(-c2ccc3c(NC(=O)C4CC4)n[nH]c3c2)cc1`, the inhibition in assay [1] stood at 3.75%; in assay [2] it was 3.8%; in assay [3], 4.62%; in [4], 2.46%; in assay [5], 3.58%; in [6] it was 0.84%. The inhibition is 3.15% in assay [7], 6.7% in assay [8], -3.22% in assay [9] and 3.2% in assay [10].

As for `CN(C)CCNC(=O)Nc1ccc(N(C)c2ccnc(Nc3ccc(CS(C)(=O)=O)cc3)n2)cc1`, the inhibition came out at 10.1% in assay [1]; 5.57% in assay [2]; 9.57% in assay [3]; 2.36% in assay [4]; 7.59% in assay [5]; 0.57% in assay [6]. Further, the inhibition in [7] stood at 4.35%; in assay [8], 5.93%; in assay [9], 25.4%; in assay [10], 3.67%.

For `O=C(O[C@H]1CN[C@H](C#Cc2cc3ncnc(Nc4ccc5c(ccn5Cc5cc(F)ccc5F)c4)c3s2)C1)N1CCOCC1`, the inhibition in [1] came out at 4.15%; in assay [2], 4.33%; in assay [3], 6.23%; in assay [4], 2.03%; in [5], 1.87%; in [6] it was 1.34%. Besides, the inhibition stood at 3.33% in [7], 7.21% in assay [8], 10.8% in [9] and 2.87% in [10].

As for `N#Cc1ccc2c(-c3ccnc(NC4CC4)n3)c(-c3ccc(F)cc3)nn2c1`, the inhibition is -0.2% in assay [1]; -0.29% in assay [2]; 1.87% in assay [3]; -0.74% in assay [4]; 1.81% in assay [5]; 0.43% in [6]. The inhibition in assay [7] stood at 2.56%; in [8], 3.34%; in [9] it was 3.65%; in [10] it was 0.58%.

Regarding `COc1ccc(Nc2ncc(-c3ccccc3)o2)cc1OC`, the inhibition in assay [1] is 2.24%; in [2], 7.52%; in assay [3] it was 37.3%; in [4], 5.1%; in [5], 32.9%; in [6], -0.52%. Further, the inhibition worked out at 5.18% in [7], 2.78% in assay [8], 1.69% in [9] and 2.37% in [10].

In the case of `COc1ccccc1-c1cc(/C=C2\C(=O)Nc3ncc(Br)cc32)cc(Br)c1O`, the inhibition in assay [1] came out at 5.69%; in assay [2] it was 6%; in [3], 14.4%; in [4], 4.58%; in [5], 9.46%; in assay [6], 3.28%. Moreover, the inhibition amounted to 7.77% in assay [7], 1.57% in assay [8], 4.03% in assay [9] and 1.98% in [10].

As for `CS(=O)(=O)CCNCc1ccoc1-c1ccc2ncnc(Nc3ccc(OCc4ccccc4)cc3)c2c1`, the inhibition worked out at 1.37% in [1]; 2.38% in [2]; 4.27% in assay [3]; 1.69% in assay [4]; 4.32% in assay [5]; 3.82% in [6]. Besides, the inhibition in [7] was 25.2%; in assay [8], 3.02%; in [9], 4.88%; in [10] it was 1.36%.

`O=C(Nc1n[nH]c2nnc(-c3cccnc3)cc12)C1CC1`: the inhibition was determined as 0.15% in assay [1]; 0.94% in [2]; 1.49% in assay [3]; 1.05% in [4]; 1.61% in assay [5]; 1.05% in [6]. The inhibition is 1.8% in [7], 3.88% in [8], 0.68% in [9] and -0.19% in assay [10].

In the case of `FC(F)(F)CNc1nccc(-c2cnn3ncccc23)n1`, the inhibition in [1] amounted to 0.86%; in [2], 3.13%; in assay [3], 3.07%; in assay [4] it was 2.86%; in assay [5], 1.59%; in assay [6] it was 2.37%. Further, the inhibition in [7] was -0.52%; in assay [8], 0.67%; in assay [9], 9.54%; in assay [10], 2.13%.

Consider `COc1cc2c(cc1Nc1nc(Nc3cccc(F)c3C(N)=O)c3cc[nH]c3n1)N(C(=O)CN1CCN(C(C)C)CC1)CC2`, for which the inhibition was 80.7% in assay [1]; 0.63% in [2]; -0.57% in assay [3]; -1.56% in [4]; -0.54% in assay [5]; 1.98% in [6]. Also, the inhibition in assay [7] stood at 3.27%; in assay [8], 5.94%; in [9], 1.99%; in [10] it was 1.22%.

As for `Nc1nccc(-c2c(-c3ccc(F)cc3)ncn2C2CCNCC2)n1`, the inhibition in assay [1] was -1.33% and 1.18%; in assay [2], -0.63% and 1.67%; in [3] it was 9.44% and 9.35%; in assay [4] it was -1.82% and 1.01%; in assay [5], 7.55% and 6.33%; in [6], 0.83% and 0.35%. Besides, the inhibition is 2.87% and 1.44% in assay [7]; -2.37% and 2.87% in [8]; -2.98% and 4.72% in [9]; -3.15% and 1.87% in [10].

As to `CCn1c(-c2nonc2N)nc2cncc(C(=O)NCCNC)c21`, the inhibition in assay [1] turned out to be 5.16%; in [2] it was 5.55%; in [3], 6.4%; in [4], 3.01%; in [5], 4.46%; in [6], 3.05%. Moreover, the inhibition was 3.22% in [7], 1.82% in assay [8], 4.45% in assay [9] and 5.69% in assay [10].

With `Cc1ccc(-c2cc3c(NC(=O)C4CC4)ncnc3o2)cc1`, the inhibition stood at 3.83% in assay [1]; 5.46% in assay [2]; 6.63% in assay [3]; 2.61% in [4]; 5.69% in assay [5]; 2.35% in assay [6]. Further, the inhibition in assay [7] stood at 6.56%; in assay [8] it was 4.71%; in [9] it was 4.06%; in [10], 2.65%.

For the compound `O=C(O[C@H]1CN[C@H](C#Cc2cc3ncnc(Nc4ccc5c(cnn5Cc5ccccc5)c4)c3s2)C1)N1CCOCC1`, the inhibition in assay [1] was -0.87%; in assay [2], 1.1%; in assay [3], 1.11%; in assay [4], 1.54%; in [5], 0.75%; in assay [6] it was 1.33%. Moreover, the inhibition in assay [7] worked out at 9.62%; in [8], 5.14%; in [9], 1.77%; in assay [10] it was 0.92%.

`Cc1cc(O)cc(C)c1/C=C/c1cncc(C(=O)OC(C)(C)C)c1`: the inhibition in assay [1] turned out to be 2.98%; in assay [2], 13.7%; in [3], 57.2%; in [4], 13.6%; in [5], 53.4%; in [6] it was 1.26%. Besides, the inhibition in assay [7] worked out at 2.87%; in assay [8], 4.92%; in assay [9] it was 5.5%; in [10], 3.21%.

On to `CC1=C(C(=O)Nc2ccc3[nH]ncc3c2)C(c2ccc(F)cc2)N=C(c2ccc(C(F)(F)F)nc2)N1` (stereo not given), for which the inhibition in [1] came out at 3.48%; in assay [2], 2.25%; in [3] it was 5.17%; in assay [4] it was 0.9%; in assay [5], 3.68%; in assay [6], 1.51%. The inhibition in assay [7] stood at 2.57%; in assay [8], 3.67%; in assay [9], 2.53%; in [10], 2.32%.
